# Experimental data: PubChem BioAssay (EPA / NIEHS)
# Inconclusive results are not listed. Active and inactive are the calls of the source. How the source made its calls: active means hit-call score of the fitted dose curve at least 0.9, where 1 is the maximum; inconclusive means response in the unintended direction; inactive means score below 0.9.
# Experiment: TOX21_p53_BLA_p3_viability: Viability Assessment in the Tox21 HCT-116 p53 Agonism Beta-lactamase Assay, Phase 3 (AID 2283593);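 further: cells exposed to compound for 16 h before reading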
# Excerpt: TOX21_p53_BLA_p3 is a cell-based, single-readout assay that uses HCT116, a human intestinal cell line, […] in a 1536-well plate.TOX21_p53_BLA_p3_viability is an assay readout measuring cellular ATP content and detected with CellTiter-Glo Luciferase-coupled ATP quantitation.TOX21_p53_BLA_p3_viability used a type of viability reporter where loss-of-signal activity can be used to understand changes in the cell viability. Furthermore, this assay endpoint can be referred to as a secondary readout, because this assay has produced multiple assay endpoints where this one serves a viability function. To generalize the intended target to other relatable targets, this assay endpoint is annotated to the cell cycle intended target family, where the subfamily is cytotoxicity.
# Thawing Method: Place 14 mL of pre-warmed thaw medium into a 15 mL of conical tub. Remove the vial of cells to be thawed from liquid nitrogen and thaw rapidly by placing at 37C in a water bath with gentle agitation for 1-2 minutes. Decontaminate the vial by wiping with 70% ethanol before opening in a biological safety cabinet. Transfer the vial contents drop-wise into 14 mL of thaw medium in a sterile 15-mL conical tub. Centrifuge cells at 900 rpm for 4 minutes and resuspend in thaw medium. Transfer contents to the T75 tissue culture flask containing Thaw Medium and place flask in a humidified 37C/5% CO2 incubator. Switch to growth medium at first passage.Propagation Method: Aspirate medium, rinse once in DPBS, add 0.25% Trypsin/EDTA and swirl to coat the cell evenly. Add an equal volume of Growth Medium to inactivate Trypsin after 2-3 minutes incubation at 37C. Centrifuge cells at 900 rpm for 4 minutes and resuspend in growth medium. Cell should be passage or fed at least twice a week.Assay Protocol: Harvest cells from culture in growth medium and resuspend in assay medium. 2.2 Dispense 4000 cells/5 uL/well into 1536-well black/clear bottom plates using a Multidrop dispenser. After the cells were incubated at 37C for 5 hours, 23 nL of compounds dissolved in DMSO were transferred to the assay plate by a PinTool resulting in a 217-fold dilution. Incubate the plates for 16 hours at 37C, 5% CO2. Add 1 uL of 6X LiveBLAzer FRET B/G (CCF4-AM) Substrate Mixture to each well using a BioRAPTR dispenser and incubate the plates at room temperature for 2 hours. Measure fluorescence intensity at 460 and 530 nm emission and 405 nm excitation by an Envision detector. Data is expressed as the ratio of 460nm/530nm emissions. Add 4 uL of Cell-titer Glo to each well using BioRAPTR and incubate the plates at room temperature for […]. For cell viability readout that measures cytotoxicity, 4 ul/well of CellTiter-Glo reagent was added into the assay plates using a Flying Reagent Dispenser. After 30 min incubation at room temperature, the luminescence intensity in the plates was measured using a ViewLux plate reader.
Compound,outcome,AC50
O=C1C(N(CO)C(=O)NCO)N(CO)C(=O)N1CO (stereo not given),inactive,–
O=C(C=Cc1ccccc1)OCc1ccccc1,inactive,–
COc1ccc(-c2coc3cc(O)ccc3c2=O)cc1,inactive,–
O=S(=O)(O)c1ccccc1C=Cc1ccc(-c2ccc(C=Cc3ccccc3S(=O)(=O)O)cc2)cc1,inactive,–
Cc1cccc(C(=O)O)c1,inactive,–
CCC(C)(C)C1CCCCC1OC(C)=O (stereo not given),inactive,–
COCC(C)N (stereo not given),inactive,–
CCCCC/C=C\C/C=C\CCCCCCCC(=O)OC,inactive,–
C=CC(=O)NC(C)(C)CS(=O)(=O)O,inactive,–
CCCNC(=O)NS(=O)(=O)c1ccc(Cl)cc1,inactive,–
N[C@H]1C(O)O[C@H](CO)[C@H](O)[C@@H]1O (stereo not given in full),inactive,–
CC(C)c1ccc2c(c1)CC[C@H]1[C@](C)(CN)CCC[C@]21C,–,32.3 µM (active)
O=C(O)c1ccccc1Nc1cccc(C(F)(F)F)c1,inactive,–
Cn1c([N+](=O)[O-])cnc1COC(N)=O,inactive,–
Nc1nc2ccccc2[nH]1,inactive,–
CCN(Cc1cccc(S(=O)(=O)O)c1)c1ccc(C(=C2C=CC(=[N+](CC)Cc3cccc(S(=O)(=O)[O-])c3)C=C2)c2ccccc2)cc1,inactive,–
COc1cc(C)ccc1C(C)C,inactive,–
Cc1cccc(OCCOc2cccc(C)c2)c1,inactive,–
C[Si](C)(CCCN)O[Si](C)(C)CCCN,inactive,–
O=C(Oc1ccccc1)c1ccc2ccccc2c1O,inactive,–

Compound,outcome,AC50
c1c[nH]cn1,inactive,–
OC1OCCOC1O (stereo not given),inactive,–
CCCOC(=O)CCCCC(=O)OCCC,inactive,–
O=S(=O)(O)CC(O)CCl (stereo not given),inactive,–
COC(=O)/C=C/C(C)=C\C=C\C(C)=C\C=C\C=C(C)\C=C\C=C(C)\C=C\C(=O)O,inactive,–
C/C=C\C/C=C/CCCCCCCCOC(C)=O,inactive,–
Cc1oncc1C(=O)Nc1ccc(C(F)(F)F)cc1,inactive,–
CC(=O)C=CC1C(C)=CCC(C)C1(C)C (stereo not given),inactive,–
CC(=O)NS(=O)(=O)c1ccc(N)cc1,inactive,–
O=C(O)CC(C(=O)O)C(CC(=O)O)C(=O)O (stereo not given),inactive,–
Cc1c(C)c([N+](=O)[O-])c(C(C)(C)C)c([N+](=O)[O-])c1C,inactive,–
COC(=O)C1=C(C)NC(C)=C(C(=O)OCC(C)C)C1c1ccccc1[N+](=O)[O-] (stereo not given),inactive,–
O=CN1CCCCC1,inactive,–
C=C(C)c1cccc(C(C)(C)N=C=O)c1,inactive,–
CCCCCCCCCCOS(=O)(=O)O,inactive,–
CC(=O)Oc1ccc(C)cc1,inactive,–
CC(=O)[C@@]1(O)CC[C@H]2[C@@H]3C[C@H](C)C4=CC(=O)C=C[C@]4(C)[C@@]3(F)[C@@H](O)C[C@@]21C,inactive,–
CC(=O)OC(C)C,inactive,–
Nc1ncn([C@@H]2O[C@H](CO)[C@@H](O)[C@H]2O)c(=O)n1,inactive,–
CCC(C)OC(=O)c1ccc(O)cc1 (stereo not given),inactive,–
